# Laboratory results taken from PubChem BioAssay (NCATS).
# Inconclusive results are not listed. Where a call stands in place of a potency, no number is given. A number with no mark means an inactive call. Calls of active or inactive are those of the source. Calls follow the shape of the dose curve; as a rule, active = well fitted curve in the direction sought with a large enough effect; inconclusive = small, poorly fitted or top-dose-only effect, or another doubt; inactive = no such curve, though single readings can be large; an effect the other way counts as inactive or inconclusive.
# Experiments:
# KB-3-1 = experiment: Cytotoxic Profiling of Annotated Libraries Using Quantitative High-Throughput Screening (AID 1296008); settings: Five cell lines viability, CellTiter-Glo ATP luminescence, 48-72 h; max response: stronger effect = lower value; also: nearly all actives have a fitted effect of over 60% in size; also: potency is read from the fitted curve at half-maximal effect
# Summary of the method: (§1)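 Cytotoxicity was measured as CellTiter-Glo ATP luminescence, read after 10 min at room temperature. Compound treatment of the cells lasted 48 or 72 hr at 37 degrees Celsius in a qHTS format.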
# NIH3T3 [1] = experiment: as above; settings: Five cell lines viability, CellTiter-Glo ATP luminescence, 48-72 h; max response: stronger effect = lower value
# Summary of the method: as §1
# HEK293T [2] = experiment: qHTS assay to identify novel small-molecules to repurpose for Merkel cell carcinoma treatment (AID 1296009); settings: MCC and control cell lines, CellTiter-Glo viability, 72 h; at 44.8 µM (top of the series) unless noted; also: nearly all actives have a fitted effect of over 60% in size
# Summary of the method: (§2)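 Cell viability measured by CellTiter-Glo following 72 hr compound treatment at 37 degree celsius, with NPC and MIPE libraries tested in 8- and 11-point concentration series.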
# C33A = experiment: Primary qHTS to identify gynecologic anti-cancer compounds using libraries of approved drugs and bioactive compounds (AID 1345084); settings: Gynecologic cancer cell panel viability, ATPlite luminescence, 48 h; series mostly up to 57.5 µM; also: nearly all actives have a fitted effect of over 55% in size
# Summary of the method: (§3)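 Measured: luminescence after ATPlite addition (15 min, RT). Exposure: 48 h, 37 C, 5% CO2.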
# CAOV3 = experiment: as above; settings: Gynecologic cancer cell panel viability, ATPlite luminescence, 48 h; series mostly up to 57.5 µM
# Summary of the method: as §3
# CASKI = experiment: as above; settings: Gynecologic cancer cell panel viability, ATPlite luminescence, 48 h; series mostly up to 57.5 µM
# Summary of the method: as §3
# Es-2 = experiment: as above; settings: Gynecologic cancer cell panel viability, ATPlite luminescence, 48 h; series mostly up to 57.5 µM
# Summary of the method: as §3
# HeLa = experiment: as above; settings: Gynecologic cancer cell panel viability, ATPlite luminescence, 48 h; series mostly up to 57.5 µM
# Summary of the method: as §3
# Hek293T [3] = experiment: as above; settings: Gynecologic cancer cell panel viability, ATPlite luminescence, 48 h, control line for the selectivity index; series mostly up to 57.5 µM
# Summary of the method: as §3
# JEG-3 = experiment: as above; settings: Gynecologic cancer cell panel viability, ATPlite luminescence, 48 h; series mostly up to 57.5 µM
# Summary of the method: as §3
# OV90 = experiment: as above; settings: Gynecologic cancer cell panel viability, ATPlite luminescence, 48 h; series mostly up to 57.5 µM
# Summary of the method: as §3
# NIH3T3 [4] = experiment: qHTS assay to identify novel small-molecules to repurpose for Merkel cell carcinoma treatment (AID 1296009); settings: MCC and control cell lines, CellTiter-Glo viability, 72 h; at 44.8 µM (top of the series) unless noted; also: nearly all actives have a fitted effect of over 60% in size
# Summary of the method: as §2
SMILES,outcome (KB-3-1),max response (NIH3T3 [1]),outcome (HEK293T [2]),Potency (C33A),Potency (CAOV3),Potency (CASKI),Potency (Es-2),Potency (HeLa),Potency (Hek293T [3]),Potency (JEG-3),Potency (OV90),max response (KB-3-1),outcome (NIH3T3 [1]),outcome (NIH3T3 [4]),Potency (KB-3-1),"activity change, negative = cytotoxicity (CASKI)","activity change, negative = cytotoxicity (Es-2)","activity change, negative = cytotoxicity (Hek293T [3])","activity change, negative = cytotoxicity (JEG-3)","activity change, negative = cytotoxicity (OV90)"
CC/C=C\CCO[C@@H]1O[C@H](CO[C@@H]2OC[C@H](O)[C@H](O)[C@H]2O)[C@@H](O)[C@H](O)[C@H]1O,inactive,-20.8%,inactive,inactive,inactive,inactive,inactive,inactive,inactive,inactive,inactive,–,–,–,–,–,–,–,–,–
CC(O)/C=C/C1OC(=O)CC1Nc1ccc(C(=O)O)cc1 (configuration not stated),–,–,–,inactive,inactive,inactive,inactive,inactive,inactive,inactive,inactive,5.7%,inactive,inactive,–,–,–,–,–,–
O=C1NC(Cc2c[nH]c3ccccc23)C(=O)NC1Cc1c[nH]c2ccccc12 (configuration not stated),inactive,-2.22%,inactive,inactive,inactive,inactive,inactive,inactive,inactive,inactive,inactive,–,–,–,–,–,–,–,–,–
Cc1cc(=O)oc2c(C=O)c(O)ccc12,inactive,-0.325%,inactive,inactive,inactive,inactive,inactive,inactive,inactive,inactive,inactive,–,–,–,–,–,–,–,–,–
C[C@H](Nc1ncnc2nc[nH]c12)c1cc2ccc(F)cc2nc1-c1ccccn1,inactive,-0.749%,inactive,inactive,inactive,inactive,inactive,inactive,inactive,inactive,inactive,–,–,–,–,–,–,–,–,–
OC1CCC(Nc2ncc3nc(Nc4c(F)cc(F)cc4F)n([C@H]4CCOC4)c3n2)CC1 (some centres not stated),inactive,3.11%,inactive,inactive,inactive,inactive,inactive,inactive,inactive,inactive,inactive,–,–,–,–,–,–,–,–,–
O=C(O)/C=C/c1ccc(O)c(O[C@@H]2O[C@H](CO)[C@@H](O)[C@H](O)[C@H]2O)c1,inactive,4.37%,–,inactive,inactive,inactive,inactive,inactive,inactive,inactive,inactive,–,–,–,–,–,–,–,–,–
C=CC1C(OC2OC(CO)C(O)C(O)C2O)OC=C(C(=O)OC)C1CC1CC(=O)CC(CCc2ccc(O)cc2)O1 (configuration not stated),–,-7.36%,–,inactive,inactive,inactive,inactive,inactive,inactive,inactive,inactive,0.837%,–,–,–,–,–,–,–,–
C=C1C(=O)O[C@H](CCC)[C@H]1C(=O)O,–,–,–,–,inactive,–,inactive,inactive,inactive,inactive,inactive,2.02%,inactive,inactive,–,–,–,–,–,–
Cc1cccc(C)c1OCc1cc(C(=O)N2CCC(c3ccncc3)CC2)no1,–,-17.2%,–,inactive,inactive,inactive,inactive,inactive,inactive,inactive,inactive,–,–,–,8.2 µM (active),–,–,–,–,–
CCC[C@@H]1O[C@@H]2C[C@H]3[C@@H]4CCC5=CC(=O)C=C[C@]5(C)[C@H]4[C@@H](O)C[C@]3(C)[C@]2(C(=O)CO)O1,inactive,-20.8%,–,inactive,inactive,inactive,inactive,inactive,inactive,inactive,inactive,–,–,–,–,–,–,–,–,–
O=C(O)c1ccc(OC2OC(CO)C(O)C(O)C2O)cc1 (configuration not stated),–,1.85%,–,inactive,inactive,inactive,inactive,inactive,inactive,inactive,inactive,6.64%,–,–,–,–,–,–,–,–
CC1(O)CC(O)C2(O)C=COC(O[C@@H]3O[C@H](CO)[C@@H](O)[C@H](O)[C@H]3O)C12 (some centres not stated),–,-15.6%,–,inactive,inactive,inactive,inactive,inactive,inactive,inactive,inactive,0.806%,–,–,–,–,–,–,–,–
O=C1CSc2ccccc2N1Cc1cccc(C(F)(F)F)c1,–,4.03%,–,inactive,inactive,inactive,inactive,inactive,inactive,inactive,inactive,-14%,–,–,–,–,–,–,–,–
O=S(=O)(Nc1ccccn1)c1ccc(N=Cc2c(O)[nH]c3ccc4ncsc4c23)cc1,–,–,–,–,–,–,–,–,–,–,–,-4.18%,inactive,inactive [at 9.27 µM],–,20.8% [at 11.6 µM],-0.0602% [at 11.6 µM],20.8% [at 11.6 µM],3.65% [at 11.6 µM],-9.17% [at 11.6 µM]
O=C1OCc2cc3cccc(O[C@@H]4O[C@H](CO)[C@@H](O)[C@H](O)[C@H]4O)c3c(O)c21,inactive,0.153%,–,inactive,inactive,inactive,inactive,inactive,inactive,inactive,–,–,–,–,–,–,–,–,–,–
